GSIS activator = GLuc luminescence reporter in INS-1E cells, primary screen for activators of glucose-dependent secretion of insulin | INS-1E GLuc reporter insulin secretion, 2-3 h | activation, % at 16.6 µM | actives 0.61% (n = 370,000) | AID 743287;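 active = lowest replicate activation of at least 40%, so every replicate reaches that level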;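 note: 0% = median of neutral control wells and 100% = median of IBMX positive control wells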
miR-122 sensor = inhibitors of miR-122 in Huh7 cells; Huh7 miR-122 Renilla luciferase sensor, 48 h; neutral wells = 0, positive control = 100; activation (reporter increase), % at 12.5 µM; actives 0.3% (n = 340,000); AID 602342;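 active = mean replicate activation score at least 90 and every replicate individually at or above 90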;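 note: higher luciferase means less miR-122 activity so hits act as miR-122 inhibitors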
Env fusion inh = inhibitors of HIV Env-mediated cell fusion | HeLa-JRFL Env/CEM21 cell fusion, luciferase | inhibition, % at 12.3 µM | actives 1.1% (n = 360,000);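 active = mean replicate inhibition score of at least 50 and every replicate individually at or above 50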;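 note: 0% = plate neutral controls and 100% = maraviroc near 300 nM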
Statin myotox sup = protects C2C12 myotubes from simvastatin toxicity | ATP luminescence, 48 h; scaled: DMSO 0, geranylgeraniol control 100 | rescue of ATP level, % at 7.49 µM | actives 0.78% (n = 330,000);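 active = mean ATP rescue above about 67%, or every replicate alone reaching that limit, limit read from the data, passing the limit was not always enough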;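 note: myotubes were challenged with 10 µM simvastatin during compound exposure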
EWS-Fli block = blocks EWS/Fli oncoprotein-driven transcription; A673 NR0B1-luciferase reporter, viability-normalised; AID 651661; actives 0.67% (n = 350,000); inhibition, % at 12.6 µM;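 active = mean inhibition of at least 50% after viability correction, with every replicate also passing that limit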;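 note: firefly luciferase signal divided by Alamar Blue viability fluorescence both relative to DMSO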
PAX8 inh HTS = inhibitors of PAX8 transcriptional activity in RMG-I cells. actives 1.2% (n = 360,000). RMG-I TPO-luciferase reporter, SteadyGlo, 24 h. inhibition, % at 12.6 µM. AID 652154;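 active = mean replicate inhibition at least 60% with every replicate also reaching 60%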;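 note: luciferase light reporting Pax8 driven TPO promoter activity; plate controls were median of neutral control wells for no effect and mitoxantrone controls for full effect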
* hit, by the source's call; [ ] = another dose, or the depositor's remark. Shown are actives, neighbours in structure and some others; about 3.1% of the full set was active somewhere.

Cc1ccc(S(=O)(=O)Nc2ccc3c(c2)CC(=O)N([C@@H](C)CO)C[C@H](C)[C@@H](CN(C)Cc2ccc(Oc4ccccc4)cc2)O3)cc1 was read as GSIS activator 7, miR-122 sensor -12[16.7 µM], Env fusion inh 6[16.7 µM], Statin myotox sup 50, EWS-Fli block 7 and PAX8 inh HTS 80*.
`C/C(=N/NC(=O)C1CC1(c1ccccc1)c1ccccc1)c1cccs1` (configuration not stated) gave GSIS activator 0, Env fusion inh 57*, EWS-Fli block -9 and PAX8 inh HTS -5.
For CC(=O)c1ccc2c(c1)N(Cc1ccccc1)C(=O)C(C)S2 (configuration not stated) the results were GSIS activator 50*, miR-122 sensor 8, Env fusion inh -17, Statin myotox sup 36, EWS-Fli block 0 and PAX8 inh HTS -15.
`O=C(NC(c1ccc(F)cc1)c1ccc2ccccc2n1)C1CCN(Cc2ccc3ccccc3n2)CC1` (configuration not stated) gave GSIS activator -11, miR-122 sensor -7, Env fusion inh 9, Statin myotox sup 11, EWS-Fli block 12 and PAX8 inh HTS 9.
For CCCCn1c(SCc2ccccn2)nc2c1c(=O)n(C)c(=O)n2C the results were miR-122 sensor 27, Env fusion inh 63, Statin myotox sup 117* and PAX8 inh HTS -9.
`OCCCNC(=S)Nc1ccc(Oc2ccccc2)cc1` gave GSIS activator -12, miR-122 sensor -6, Env fusion inh -4, Statin myotox sup -2, EWS-Fli block -5 and PAX8 inh HTS 3.
C[C@H](CO)N1C[C@H](C)[C@@H](CN(C)C(=O)Nc2ccc(C(F)(F)F)cc2)OCCCC[C@H](C)Oc2ccc(NS(=O)(=O)c3cccs3)cc2C1=O was read as GSIS activator 4, miR-122 sensor -6[16.7 µM], Env fusion inh 24[16.7 µM], Statin myotox sup -6, EWS-Fli block 19 and PAX8 inh HTS 65*.
Cc1cc(C(O)c2ncc(-c3ccccc3)[nH]2)ccc1F (configuration not stated) was read as miR-122 sensor 158* and Statin myotox sup -2.
CCCNC(=O)COC(=O)c1ccccc1C(=O)c1ccc(Cl)c([N+](=O)[O-])c1 was read as GSIS activator 43, miR-122 sensor -13, Env fusion inh -44, EWS-Fli block 55* and PAX8 inh HTS 54.
For CN1CCN(CC(=O)n2c3c(c4ccccc42)CCCC3)CC1 the results were miR-122 sensor 2 and Statin myotox sup 0.
`CC1(C)NC(=O)N(CC(O)Cn2nnc3ccccc32)C1=O` (configuration not stated) gave miR-122 sensor -9 and Statin myotox sup 131*.
`CO[C@H](CN(C)S(=O)(=O)c1cccc(Cl)c1)[C@H](C)CN([C@H](C)CO)S(=O)(=O)c1ccc(Cl)cc1` gave GSIS activator -35, Env fusion inh 45[16.7 µM], Statin myotox sup 17, EWS-Fli block 11 and PAX8 inh HTS 18.
O=C(c1ccccc1)c1nn(-c2ccccc2)c(=O)cc1C(F)(F)F was read as miR-122 sensor 15 and Statin myotox sup 19.
Screening COc1ccc(/C=C2\CCC(C3CCCC3)C2=O)cc1Cn1cccn1 (configuration not stated) returned GSIS activator 16, Env fusion inh 17, EWS-Fli block -27 and PAX8 inh HTS 18.
Screening CC(C)NC(=O)Nc1ccc2c(c1)CC(=O)N([C@@H](C)CO)C[C@H](C)[C@@H](CN(C)S(=O)(=O)c1cccs1)O2 returned GSIS activator 18, miR-122 sensor -9[16.7 µM], Env fusion inh -4[16.7 µM], Statin myotox sup -13, EWS-Fli block -6 and PAX8 inh HTS 22.
For CN1C(=O)c2cc(NC(=O)C3CC3)ccc2OC[C@H]2O[C@@H](CC(=O)Nc3cccc(Cl)c3)CC[C@@H]21 the results were GSIS activator 1, EWS-Fli block 3 and PAX8 inh HTS -9.
Screening CCC(=O)Nc1ccc2c(c1)OC[C@@H](C)N(C(=O)CC1CC1)C[C@H](C)[C@H](OC)CN(C)C2=O returned GSIS activator -4 and EWS-Fli block -8.
Cc1noc(C)c1NC(=O)N(C)C[C@@H]1Oc2ccc(NC(=O)Cn3cnnn3)cc2CC(=O)N([C@H](C)CO)C[C@H]1C was read as GSIS activator 3, miR-122 sensor -8[16.7 µM], Env fusion inh 6[16.7 µM], Statin myotox sup 18, EWS-Fli block -18 and PAX8 inh HTS -12.
`O=C(C[C@@H]1C[C@H]2c3cc(NC(=O)Nc4ccccc4)ccc3O[C@H]2[C@H](CO)O1)NCc1ccccn1` gave GSIS activator 2, miR-122 sensor 4[16.7 µM], Env fusion inh -20[16.7 µM], Statin myotox sup 1, EWS-Fli block 4 and PAX8 inh HTS -8.
`Cc1nc(N2CCN(C(=O)COc3ccccc3)CC2)c2c(C)c(C)sc2n1` gave miR-122 sensor -2, Env fusion inh 61*, Statin myotox sup -2 and PAX8 inh HTS 21.
CSc1nc2c(c(=O)n1Cc1ccccc1)SC(C)C2 (configuration not stated) was read as GSIS activator 45*, miR-122 sensor -2 and Statin myotox sup -20.
Screening CC(OC(=O)CCN1C(=O)C2CC=CCC2C1=O)C(=O)Nc1cccc(Cl)c1 (configuration not stated) returned GSIS activator 63*, Env fusion inh 19, EWS-Fli block -3 and PAX8 inh HTS 1.
Cc1ccc(N(CC(O)Cn2c3ccccc3c3ccccc32)S(C)(=O)=O)cc1 (configuration not stated) was read as GSIS activator -7, miR-122 sensor 1, Statin myotox sup 38 and EWS-Fli block 2.
CCC(=O)N1[C@@H](CO)[C@@H]2c3ccccc3N(C(=O)CC(F)(F)F)C[C@@H]21 was read as GSIS activator -2, miR-122 sensor 0[16.7 µM], Statin myotox sup 6, EWS-Fli block 8 and PAX8 inh HTS 4.
Screening Cc1noc(/C=C/c2ccco2)c1S(=O)(=O)N1CCC(C(=O)N(C)Cc2ccccc2)CC1 returned GSIS activator 2, miR-122 sensor -8, Env fusion inh 10 and Statin myotox sup 16.
Screening COc1ccc(NC(=O)C2CCCN(c3c4c(nc5ncnn35)CCC4)C2)cc1OC (configuration not stated) returned miR-122 sensor -6, Env fusion inh 3 and Statin myotox sup 12.
`Cc1ccc(NC(=O)CNC(=O)c2cccs2)cc1S(=O)(=O)Nc1ccc(Cl)cc1` gave GSIS activator -26, miR-122 sensor 98*, Statin myotox sup 20, EWS-Fli block 0 and PAX8 inh HTS 28.
`C=CCSc1nc(C)c2cc(C)cc(C)c2n1` gave miR-122 sensor -4, Env fusion inh -110, Statin myotox sup 133* and PAX8 inh HTS 8.
`Cc1cccc(/C=C2/Sc3ccc(C(=O)NCCCN4CCOCC4)cc3NC2=O)c1` gave GSIS activator 5, miR-122 sensor 1, Env fusion inh -7, Statin myotox sup 1, EWS-Fli block 16 and PAX8 inh HTS 12.
`CN1c2ccc(C3=CCCCC3)cc2[C@H]2[C@H](CCN2C(=O)C2CC2)[C@@H]1CO` gave Env fusion inh 98*[16.7 µM], EWS-Fli block -3 and PAX8 inh HTS 100*.
Screening Cc1ccc(-c2ccc(/C=N/NC(=S)Nc3ccccc3)o2)cc1[N+](=O)[O-] returned GSIS activator 0, miR-122 sensor 4, Env fusion inh 17 and Statin myotox sup -19.

Screening results deposited in PubChem by Broad Institute.
